The text below walks through data of PubChem BioAssay (EPA / NIEHS).

Where “and” joins values, the source holds several entries; their conditions need not be identical. Equal values may be shown once. Records with an inconclusive call do not appear. Some structures have more than one record in an assay (separate samples or runs), and their calls can disagree. Calls of active or inactive are those of the source. Rule for the calls: active = hit-call score of the fitted dose curve at least 0.9, where 1 is the maximum; inconclusive = response in the unintended direction; inactive = score below 0.9.

A short description of test [1]: ArunA_CellTiter_hNC: Viability Assessment in the ArunA Biomedical's Oris Neural Crest (hNC) Cell Migration Assay (AID 2283752). The method, boiled down: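 After a 72 h chemical exposure, viability of hNC cells is read with CellTiter Aqueous One and fitted as signal loss relative to DMSO. Cells were seeded at 60,000/well on Matrigel and cultured 16 h at 37 C beforehand.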

Test [2] can be described thus: ArunA_CellTiter_hNP: Viability Assessment in the ArunA Biomedical's Oris Neural Crest (hNC) Cell Migration Assay (AID 2283753). In a few lines:
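Viability read with CellTiter 96 Aqueous One after 72 h chemical exposure of human hNP1 neuroprogenitors, which were plated on Matrigel in LIF/bFGF medium 16 h beforehand. Endpoint fitted in positive direction relative to DMSO.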

Test [3] is described as follows: ArunA_Migration_hNP: ArunA Biomedical's Oris Neuroprogenitor (hNP) Cell Migration Assay (AID 2283754). In a few lines: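 Readout is calcein-AM fluorescence (ex494/em517) of cells migrating into the detection zone, relative to DMSO. hNP1 cells (H9-derived) grown on Matrigel behind stoppers 16 h, then stoppers pulled and chemical applied 72 h; cytochalasin D as control.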

A short description of test [4]: ArunA_Migration_hNC: ArunA Biomedical's Oris Neural Crest (hNC) Cell Migration Assay (AID 2283755). In a few lines:
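Calcein-AM fluorescence (ex494 nm/em 517 nm) in the stopper-defined detection zone quantifies migration of hNC cells after 72 h chemical exposure; 60,000 cells/well plated on Matrigel with LIF and bFGF, 16 h pre-incubation. DMSO baseline.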

Test [5] in a line: ArunA_NOG_NucleusCount: ArunA Biomedical's Neurite Outgrowth (NOG) Assay for Nucleus Count (AID 2283756). In a few lines:
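Viable neuron count, from Hoechst nuclei passing size and intensity gates, imaged at 20x on differentiated H9-derived human neurons. Exposure lasted 48 h from seeding; activity was scored relative to DMSO.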

Test [6] in a line: ArunA_NOG_NeuriteLength: ArunA Biomedical's Neurite Outgrowth (NOG) Assay for Neurite Length (AID 2283757). In a few lines:
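Total neurite length per neuron, from traced βIII-tubulin-labelled processes longer than 10 um on viable Hoechst-gated cells, was scored as decrease from DMSO. Cells were hESC (H9)-derived neurons given 48 h chemical exposure immediately after seeding.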

A short description of test [7]: ArunA_NOG_NeuritesPerNeuron: ArunA Biomedical's Neurite Outgrowth (NOG) Assay for Neurites Per Neuron (AID 2283758). In a few lines:
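Differentiated human H9-derived neurons exposed to chemicals for 48 h from seeding, then stained with Hoechst and βIII-tubulin/DyLight 488. Automated imaging counted neurites (processes >10 um) per valid neuron; loss of signal versus DMSO scored.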

Test [8] can be described thus: ArunA_NOG_BranchPointsPerNeurite: ArunA Biomedical's Neurite Outgrowth (NOG) Assay for Branch Points Per Neurite (AID 2283759). The method, boiled down: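 Automated image analysis traced neurites (processes >10 um) from valid cell bodies after Hoechst and βIII-tubulin staining. hNN cells from H9 embryonic stem cells, 48 h exposure. Fitted bidirectionally against DMSO.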

Test [9] can be described thus: ACEA_AR_agonist_AUC_viability: ACEA Biosciences xCELLigence Real-Time Cell Analysis on Androgen Receptor Agonism for Viability (AID 2283775).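 For AC50: viability read 80 hours after compound addition.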 In a few lines:
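22Rv1 cells; impedance growth kinetics; 8-pt 1:4 dilutions from 100 uM top final, ≤0.5% DMSO; n = 2; 80 h read; AUC viability, loss-of-signal vs DMSO.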

A short description of test [10]: ACEA_AR_antagonist_AUC_viability: ACEA Biosciences xCELLigence Real-Time Cell Analysis on Androgen Receptor Antagonism for Viability (AID 2283776).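 Note: 22Rv1 human prostate cancer cells growing on impedance electrode plates; area under impedance growth curve at 80 h after dosing as viability; hits lower the growth signal relative to DMSO meaning cytotoxicity.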 In a few lines:
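22Rv1 prostate cells, continuous dosing up to 100 uM final (0.5% DMSO max), duplicate plates. Growth measured by impedance; AUC at 80 h, loss of signal vs DMSO.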

The nature of test [11]: ACEA_ER_AUC_viability: ACEA Biosciences xCELLigence Real-Time Cell Analysis on Estrogen Receptor Agonism for Viability (AID 2283782).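 Note: hit means loss of impedance signal meaning reduced cell growth or viability.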 The method, boiled down:
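Read-out: real-time electrical impedance (RT-CES) area under curve, loss of signal taken as reduced viability, normalized to DMSO baseline. T-47D cells, charcoal-stripped serum medium, compounds up to 100 uM final, continuous exposure, 80 h.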

Test [12] can be described thus: STM_H9_NormalizedViability: Cytotoxicity Assessment at 120 hours in the Stemina devTOX quickPredict H9 human embryonic stem cell (hESC)-based Assay (AID 2283784). The method, boiled down: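 Viability endpoint: background-corrected CellTiter-Fluor RFU expressed relative to the 0.1% DMSO mean on each plate. Undifferentiated H9 cells were treated with daily re-dosing and media change, and loss of signal was fitted.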

Test [13] addresses Luciferin 4-monooxygenase (Photinus pyralis) (UniProt P08659). In words: CCTE_Simmons_QuantiLum_inhib_2: CCTE's Firefly Luciferase Inhibition Assay, Simmons Lab (AID 2283767).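 For AC50: potency for inhibitors that lower luciferase luminescence relative to DMSO.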 The method, boiled down:
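Eight test concentrations, 5 nM up to 87.5 uM final, preincubated 30min at 37C in the dark with purified luciferase (0.5% DMSO final). Detection reagent (150uM D-luciferin, 147uM dATP, 75uM CoA, pH 7.8) injected per well before kinetic luminescence read; three replicates.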

Sequence of Luciferin 4-monooxygenase (Photinus pyralis) (P08659 whole entry, looked up): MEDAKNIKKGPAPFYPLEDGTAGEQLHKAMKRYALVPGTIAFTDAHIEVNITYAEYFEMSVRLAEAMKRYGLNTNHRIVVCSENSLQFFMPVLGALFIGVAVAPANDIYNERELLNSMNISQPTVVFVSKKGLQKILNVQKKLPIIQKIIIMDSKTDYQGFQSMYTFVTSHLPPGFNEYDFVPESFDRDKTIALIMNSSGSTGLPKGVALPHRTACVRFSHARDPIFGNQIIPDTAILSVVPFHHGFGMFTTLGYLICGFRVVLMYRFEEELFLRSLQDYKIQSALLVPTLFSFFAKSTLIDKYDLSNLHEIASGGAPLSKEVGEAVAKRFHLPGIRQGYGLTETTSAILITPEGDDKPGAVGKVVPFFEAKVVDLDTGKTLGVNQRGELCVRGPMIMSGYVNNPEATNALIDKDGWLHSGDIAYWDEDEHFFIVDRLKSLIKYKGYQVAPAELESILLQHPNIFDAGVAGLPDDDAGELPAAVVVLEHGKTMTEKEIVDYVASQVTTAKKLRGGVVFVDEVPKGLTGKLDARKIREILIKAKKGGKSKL

What is called AC50 is the concentration at which the activity in the assay is half-maximal. With `O=C(CCCN1CCC(O)(c2ccc(Cl)cc2)CC1)c1ccc(F)cc1`, the result in [1], in [4], in test [11] and in [12] was inactive. For the same compound, the concentration at half-maximal activity (AC50) is 12.4 µM (active) in [2]; 50 µM (active) and 61.7 nM (active) in [3]; 5.34 µM (active) in test [4]; 78.9 µM (active) in [5]; 78.1 µM (active) in test [6]; 77.9 µM (active) in test [7]. Also, the AC50 was 73.3 µM (active) in [8], 63.8 µM (active) in [9] and 53.7 µM (active) in [10].
As to `CC(C)[C@@H]1CC[C@@H](C)C[C@H]1O`, the result in test [9] and in test [11] was inactive. For the same compound, the AC50 in [10] is 0.541 µM (active).
As for `Cc1cc(Cc2cc(C)cc(C(C)(C)C)c2O)c(O)c(C(C)(C)C)c1`, the compound was called inactive in test [13] and in [9]. Also, the half-maximal activity concentration (AC50) is 21.4 µM (active) in [10] and 11.4 µM (active) in test [11].
On to `CCCCc1ccc2ccccc2c1S(=O)(=O)O`, for which the AC50 in test [9] was 3.3 µM (active). Besides, the compound was called inactive in [10] and in test [11].
As to `CCc1ccccc1O`, the result in test [9], in test [10] and in test [11] was inactive.
For the compound `Cc1ccc(S(=O)(=O)O)cc1`, the outcome in test [9], in test [10] and in [11] was inactive.
For `CC(=O)Nc1ccc(O)cc1`, the compound was classed as inactive in [9] and in test [10].
Consider `O=C1NS(=O)(=O)c2ccccc21`, for which the compound was classed as inactive in test [9], in test [10] and in test [11].
Consider `CCCCCCCCCCCC(=O)O`, for which the outcome in test [9] and in [10] was inactive.
Regarding `CC(C)c1c(C(=O)Nc2ccccc2)c(-c2ccccc2)c(-c2ccc(F)cc2)n1CC[C@@H](O)C[C@@H](O)CC(=O)O`, the AC50 is 4.23 µM (active) in test [9], 4.96 µM (active) in [10] and 2.91 µM (active) in test [11].
Take `Cc1[nH]nc2c1N=C(c1ccccc1Cl)c1cc([N+](=O)[O-])ccc1N2`: the AC50 in test [13] was 44.6 µM (active); in [9], 1.75 µM (active); in test [10], 2.04 µM (active); in test [12], 1.99 µM (active).
Consider `Cc1ccc(C)c(S(=O)(=O)O)c1`, for which the compound was called inactive in test [9] and in [11]. For the same compound, in test [10], the AC50 was 0.221 µM (active).
As for `CCc1cccc(CC)c1N(COC)C(=O)CS(=O)(=O)O`, the outcome in [13] was inactive.
Turning to `COc1cc([N+](=O)[O-])ccc1N`, the outcome in test [13], in [9], in test [10] and in test [11] was inactive.
Take `CCCCCCCCCCCC`: the result in [13] and in [9] was inactive. The AC50 in [11] is 50 µM (active) and 40.4 µM (active).
For the compound `O=C1OC2(c3ccccc31)c1cc(I)c(O)c(I)c1Oc1c2cc(I)c(O)c1I`, the AC50 in test [13] is 6.41 µM (active); in test [11], 18.5 µM (active). Also, in test [11], the call was inactive.
Turning to `CCCCC(CC)C(=O)O` (configuration not stated), in test [9], the AC50 is 4.14 µM (active). Moreover, the outcome in [9], in [10], in test [11] and in [12] was inactive.
